In PubChem BioAssay (Tox21):
Values joined by “and” are separate entries in the source; they are usually repeats but may differ in a detail not shown here. Identical values can stand only once. Results filed as inconclusive are left out. A call without a number means that no potency is given here. Active and inactive are the calls of the source. Unless noted, calls come from the whole dose curve; as a rule, active = well fitted curve in the direction sought with a large enough effect in the repeat runs; inconclusive = weak or mixed curves; inactive = no such curve, though single readings can be large; an effect the other way counts as inactive or inconclusive.

Experiments:
[1] = qHTS assay to identify small molecule antagonists of the retinoic acid receptor (RAR) signaling pathway (AID 1159552; note: nearly all actives have a fitted effect of over 50% in size; note: potency is the fitted concentration of half-maximal effect)
Procedure, shortened: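 Luminescent RARE reporter read-out in C3RL4 cells: 6 hr co-treatment at 37 C of test compounds with retinol at 1 uM final. Cells plated overnight beforehand; luciferase reagent incubated 30 min at room temperature before reading.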

[2] = qHTS assay to identify small molecule agonists of the retinoic acid receptor (RAR) signaling pathway (AID 1159553); note: potency is the fitted concentration of half-maximal effect
Procedure, shortened: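 Reporter readout comes from luciferase under RARE control in C3RL4 cells; compound exposure lasts 6 hr at 37 C in 5% CO2, and luminescence is recorded following a 30 min room-temperature incubation with reagent.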

[3] = qHTS assay to identify small molecule antagonists of the estrogen related receptor (ERR) signaling pathway from Tox21 library - cell viability counter screen (AID 1224834); note: nearly all actives have a fitted effect of over 30% in size; note: potency is the fitted concentration of half-maximal effect
Procedure, shortened: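 After 17.5 h of compound exposure at 37 C, ERR cells are incubated with CellTiter-Fluor for 30 min and fluorescence intensity serves as the viability measure.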

[4] = target: Luciferin 4-monooxygenase (Photinus pyralis) (UniProt P08659); experiment: qHTS assay to identify small molecule inhibitors of firefly luciferase (AID 1224835); note: nearly all actives have a fitted effect of over 25% in size; note: potency is the fitted concentration of half-maximal effect
Luciferin 4-monooxygenase (Photinus pyralis), sequence (P08659 whole entry, looked up): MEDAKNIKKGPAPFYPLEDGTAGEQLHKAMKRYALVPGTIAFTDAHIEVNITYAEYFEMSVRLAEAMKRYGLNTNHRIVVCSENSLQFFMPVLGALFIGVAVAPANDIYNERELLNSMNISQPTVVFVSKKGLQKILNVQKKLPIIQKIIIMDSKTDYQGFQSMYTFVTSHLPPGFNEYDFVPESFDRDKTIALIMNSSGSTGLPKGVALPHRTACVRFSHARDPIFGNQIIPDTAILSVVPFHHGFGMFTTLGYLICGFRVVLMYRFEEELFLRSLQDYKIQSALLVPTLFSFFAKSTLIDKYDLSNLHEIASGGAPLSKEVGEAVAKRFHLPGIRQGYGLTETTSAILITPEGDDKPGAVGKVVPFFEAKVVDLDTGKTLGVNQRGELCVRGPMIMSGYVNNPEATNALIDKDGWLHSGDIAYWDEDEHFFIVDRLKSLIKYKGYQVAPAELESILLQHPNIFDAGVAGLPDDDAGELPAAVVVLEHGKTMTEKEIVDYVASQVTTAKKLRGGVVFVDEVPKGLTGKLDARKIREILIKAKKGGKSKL
Procedure, shortened: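 Quantitative HTS format; KM concentrations of both substrates. Purified P. pyralis FLuc activity quantified from luminescence images.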

[5] = qHTS assay to identify small molecule antagonists of the constitutive androstane receptor (CAR) signaling pathway - cell viability counter screen (AID 1224837); note: nearly all actives have a fitted effect of over 45% in size; note: potency is the fitted concentration of half-maximal effect
Procedure, shortened: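 Counter screen run in HepG2-CYP2B6-hCAR cells: 4 hr settle, compound titration (15 concentrations) with 50 nM CITCO, 23 hr at 37 C/5% CO2, CellTiter-Fluor fluorescence.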

[6] = target: Nuclear receptor subfamily 1 group I member 3 (Homo sapiens) (UniProt Q14994); experiment: qHTS assay to identify small molecule antagonists of the constitutive androstane receptor (CAR) signaling pathway (AID 1224838);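 note: HepG2 cells stably expressing hCAR with CYP2B6 luciferase reporter stimulated by CITCO; nearly all actives have a fitted effect of over 40% in size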; note: potency is the fitted concentration of half-maximal effect
Nuclear receptor subfamily 1 group I member 3 (Homo sapiens), sequence (Q14994 whole entry, looked up): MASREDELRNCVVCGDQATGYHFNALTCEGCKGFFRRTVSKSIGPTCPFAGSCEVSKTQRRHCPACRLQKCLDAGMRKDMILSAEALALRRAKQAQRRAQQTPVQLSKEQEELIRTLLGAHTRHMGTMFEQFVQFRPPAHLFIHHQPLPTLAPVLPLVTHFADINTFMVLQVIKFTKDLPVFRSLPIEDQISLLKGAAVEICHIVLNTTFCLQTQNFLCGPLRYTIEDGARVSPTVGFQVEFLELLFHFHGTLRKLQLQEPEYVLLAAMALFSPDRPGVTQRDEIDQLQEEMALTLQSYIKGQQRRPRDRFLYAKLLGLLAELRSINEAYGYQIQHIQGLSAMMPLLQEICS
Procedure, shortened: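 Cell line: HepG2 double-stable for hCAR and CYP2B6-2.2kb reporter. Agonist: CITCO, 50 nM final. Compounds: 15 concentrations, 24 h, 37 C. Detection: ONE-Glo luminescence.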

[7] = target: Nuclear receptor subfamily 1 group I member 3 (Homo sapiens) (UniProt Q14994); experiment: qHTS assay to identify small molecule agonists of the constitutive androstane receptor (CAR) signaling pathway (AID 1224839); note: nearly all actives have a fitted effect of over 15% in size; note: potency is the fitted concentration of half-maximal effect
Procedure, shortened: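 Luminescent ONE-Glo read-out after 24 hr, 37 C exposure of double-stable HepG2-CYP2B6-hCAR reporter cells to a 15-point compound series, in the presence of 0.75 uM PK11195 (final).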

[8] = qHTS assay to identify small molecule antagonists of the estrogen related receptor signaling pathway with the pleiotropic PPARgamma coactivator (PGC) from Tox21 10K library - cell viability counter screen (AID 1224840; active = well fitted cell-killing curve with a large enough effect in the repeat runs, not every such curve was filed as active; note: nearly all actives have a fitted effect of over 40% in size; note: potency is the fitted concentration of half-maximal effect)
Procedure, shortened: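 Following seeding of 2,000 PGC/ERR cells/well and 6 hours' incubation, test compounds were delivered in DMSO. The plates then sat 17.5 hours at 37 C before a fluorogenic live-cell protease reagent (CellTiter-Fluor) was read after 30 min.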

[9] = qHTS assay to identify small molecule antagonists of the estrogen related receptor signaling pathway with the pleiotropic PPARgamma coactivator (PGC) from Tox21 10K library (AID 1224841; call rule not given here; note: series mostly up to about 92 µM; actives are mostly falling curves and most rising ones were filed inactive; nearly all actives have a fitted effect of over 50% in size)
Procedure, shortened: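 qHTS antagonist format: PGC/ERR cells, 2k/well, compound in DMSO by pin transfer after 6 h attachment, 18 h treatment at 37 C, One-Glo luminescence read at 30 min.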

[10] = qHTS assay to identify small molecule agonists of the estrogen related receptor signaling pathway with the pleiotropic PPARgamma coactivator (PGC) from Tox21 10K library (AID 1224842); note: nearly all actives have a fitted effect of over 15% in size; note: potency is the fitted concentration of half-maximal effect
Procedure, shortened: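 PGC/ERR reporter cells (NTP line) were seeded 2,000 per well, rested 6 h at 37 C/5% CO2, then pin-dosed with compounds in DMSO for 18 h at 37 C; luciferase read by One-Glo luminescence after 30 min at room temperature.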

[11] = target: Thyrotropin receptor (Homo sapiens) (UniProt P16473); experiment: qHTS assay to identify small molecule agonists of the thyroid stimulating hormone receptor (TSHR) signaling pathway (AID 1224843; calls by dose curve; note: nearly all actives have a fitted effect of over 45% in size)
Thyrotropin receptor (Homo sapiens), sequence (P16473 whole entry, looked up): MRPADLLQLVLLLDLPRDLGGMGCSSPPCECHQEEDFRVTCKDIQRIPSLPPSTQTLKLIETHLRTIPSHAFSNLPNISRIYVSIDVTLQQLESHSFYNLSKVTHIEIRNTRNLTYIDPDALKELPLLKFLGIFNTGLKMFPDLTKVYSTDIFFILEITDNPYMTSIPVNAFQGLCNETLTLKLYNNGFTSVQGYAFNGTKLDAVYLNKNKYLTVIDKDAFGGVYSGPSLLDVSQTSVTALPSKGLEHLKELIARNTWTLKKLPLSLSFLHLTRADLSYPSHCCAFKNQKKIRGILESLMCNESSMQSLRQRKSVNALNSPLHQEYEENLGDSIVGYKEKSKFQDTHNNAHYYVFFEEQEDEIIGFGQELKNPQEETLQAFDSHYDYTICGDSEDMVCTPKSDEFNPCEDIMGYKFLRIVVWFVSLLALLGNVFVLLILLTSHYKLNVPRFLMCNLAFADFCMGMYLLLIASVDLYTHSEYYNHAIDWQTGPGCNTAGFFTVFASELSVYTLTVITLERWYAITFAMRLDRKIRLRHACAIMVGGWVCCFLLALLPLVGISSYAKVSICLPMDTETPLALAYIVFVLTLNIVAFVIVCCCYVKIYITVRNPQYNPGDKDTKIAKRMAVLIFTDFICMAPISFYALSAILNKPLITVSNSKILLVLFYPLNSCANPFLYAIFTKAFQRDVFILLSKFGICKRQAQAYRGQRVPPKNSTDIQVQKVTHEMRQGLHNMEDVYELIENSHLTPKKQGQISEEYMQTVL
Procedure, shortened: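 Cell line HEK293 with TSHR; density 800/well. Exposure 30 min RT. Readout HTRF cAMP (cAMP-d2/anti-cAMP-cryptate), 1 h RT before reading.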

[12] = qHTS assay to identify small molecule agonists of the hypoxia (HIF-1) signaling pathway - cell viability counter screen (AID 1224844; calls by dose curve; note: nearly all actives have a fitted effect of over 50% in size; note: potency is the fitted concentration of half-maximal effect)
Procedure, shortened: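 Cells (HRE-bla ME-180, 2,000 per well) sat 5 hrs at 37C, got compound for 17 hrs, were read for CCF4-AM FRET, and were finally lysed with CellTiter-Glo for a 30 min room-temperature luminescence read.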

[13] = qHTS assay to identify small molecule agonists of the constitutive androstane receptor (CAR) signaling pathway - cell viability counter screen (AID 1224836); note: nearly all actives have a fitted effect of over 45% in size; note: potency is the fitted concentration of half-maximal effect
Procedure, shortened: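 Cell viability multiplexed with the CAR agonist screen: CellTiter-Fluor fluorescence after 23 hr at 37 C. HepG2-CYP2B6-hCAR cells got compounds at 15 concentrations with PK11195 at 0.75 uM final.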

| SMILES | Potency [1] | Potency [2] | Potency [3] | Potency [4] | Potency [5] | Potency [6] | Potency [7] | Potency [8] | Potency [9] | Potency [10] | Potency [11] | Potency [12] | Potency [13] |
| --- | --- | --- | --- | --- | --- | --- | --- | --- | --- | --- | --- | --- | --- |
| C[C@]12CC[C@H]3[C@@H](CCC4=CC(=O)CC[C@@H]43)[C@@H]1CC[C@@H]2OC(=O)CCc1ccccc1 | inactive | inactive | inactive | inactive | inactive | inactive | inactive | inactive | inactive | inactive | inactive | inactive | – |
| C=CCc1ccccc1O | – | inactive | inactive | inactive | inactive | – | – | inactive | inactive | inactive | – | inactive | inactive |
| CCCCC#N | inactive | inactive | inactive | inactive | inactive | inactive | inactive | inactive | – | – | inactive | inactive | inactive |
| CC(C)(C)OOC(C)(C)CCC(C)(C)OOC(C)(C)C | inactive | inactive | inactive | inactive | inactive | inactive | inactive | inactive | inactive | inactive | inactive | inactive | – |
| COc1cc(CC#N)cc(OC)c1OC | – | – | inactive | inactive | inactive | inactive | inactive | inactive | – | – | inactive | inactive | inactive |
| NC(=S)c1c(Cl)cccc1Cl | – | inactive | inactive | inactive | inactive | – | – | inactive | – | – | inactive | inactive | – |
| C[C@H](N)[C@H](O)c1ccc(O)c(O)c1 | – | inactive | inactive | inactive | inactive | inactive | inactive | inactive | inactive | inactive | – | inactive | inactive |
| O=[N+]([O-])/C=C/c1ccccc1 | – | – | 19.6 µM (active) | – | 30.6 µM (active) | 24.7 µM (active) and 24.3 µM (active) | inactive | 15.6 µM (active) and 24.3 µM (active) | inactive | 9.85 µM (active) and 13.7 µM (active) | inactive | 24.9 µM (active) and 54.9 µM (active) | 27.8 µM (active) and 24.3 µM (active) |
| O=C(O)c1cc(I)cc(I)c1I | inactive | inactive | – | inactive | inactive | inactive | inactive | inactive | – | – | inactive | inactive | inactive |
| CC(C)(C)c1ccc(CCOc2ncnc3ccccc23)cc1 | – | inactive | inactive | inactive | inactive | inactive | inactive | inactive | – | – | inactive | inactive | inactive |
| Nc1ccccc1C(=O)OCCc1ccccc1 | inactive | 173 nM (active) and 122 nM (active) | – | 897 nM (active) and 796 nM (active) | inactive | inactive | 54.7 µM (active) and 27.3 µM (active) | inactive | inactive | 1.09 µM (active) and 1.37 µM (active) | – | inactive | inactive |
| CCCC1CCCCN1 (stereo not given) | – | – | – | inactive | inactive | – | inactive | inactive | – | – | inactive | inactive | – |
| CN(C)C(=O)Nc1cccc(OC(=O)NC(C)(C)C)c1 | inactive | inactive | inactive | inactive | inactive | – | – | inactive | inactive | inactive | inactive | inactive | inactive |
| C=CCOCC1CO1 (stereo not given) | – | – | inactive | inactive | inactive | inactive | inactive | inactive | inactive | inactive | inactive | inactive | inactive |
| C=CC(=O)OCC | – | inactive | – | inactive | inactive | inactive | inactive | inactive | – | – | – | inactive | inactive |
| Nc1cccc2ccccc12 | – | – | inactive | inactive | inactive | inactive | 30.8 µM (active) and 61.1 µM (active) | inactive | – | – | inactive | inactive | inactive |
| C[CH2][Hg][S]c1ccccc1C(=O)O | 1.93 µM (active) and 2.66 µM (active) | – | 6.86 µM (active) and 9.44 µM (active) | – | 12.2 µM (active) and 7.5 µM (active) | 12.2 µM (active) and 6.68 µM (active) | inactive | 4.33 µM (active) and 11.9 µM (active) | inactive | 1.22 µM (active) and 2.37 µM (active) | inactive | 616 nM (active) and 1.9 µM (active) | 19.3 µM (active) and 11.9 µM (active) |
| CCC(=O)O[C@@H]1C=C2CCC3C(CCC4(C)C3CC[C@@H]4OC(=O)CC)C2CC1 (stereo not given in full) | – | – | inactive | inactive | inactive | – | – | inactive | – | – | inactive | inactive | inactive |
